Screening results as filed in PubChem.
MCF10A rerep: DNA re-replication induction in MCF 10a cells. Potency, µM (series often up to 46.1 µM), without a hit: at the top dose activity, positive = re-replication, actives largely listed as activators. AID 624296. 350,000 tested, 2.9% active. MCF 10A DNA re-replication, Hoechst nuclear intensity, 48 h; note: % of control where 0% means no effect; nearly all actives have a fitted effect of over 50% in size
KB-V1 cytotox: kills drug-selected multidrug resistant KB-V1 cells. KB-V1 MDR cells viability, CellTiter-Glo, 72 h. Potency, µM (titrated, usually from 46.1 µM), usual class: cytotoxic. 400,000 tested, 3.4% active. AID 1347076; note: % is set by controls: 0 for no effect and ±100 for the full control effect; nearly all actives have a fitted effect of over 60% in size
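Cytotoxicity toward P-gp-expressing KB-V1 cells was determined as loss of CellTiter-Glo luminescence after 72 h at 37 degrees C. Compounds were tested in quantitative HTS format across a concentration range, with curves fitted to normalized data.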
KB-3-1 cytotox: kills parental KB-3-1 adenocarcinoma cells | KB-3-1 viability, CellTiter-Glo ATP luminescence, 72 h | Potency, µM (titrated, usually from 46.1 µM), usual class: cytotoxic | 400,000 tested, 1.4% active | AID 1347075; note: % is set by controls: 0 for no effect and ±100 for the full control effect; nearly all actives have a fitted effect of over 60% in size
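Screening of KB-3-1 cells (DMEM, 10% FBS, phenol-red free) ran from lowest to highest compound concentration; after 72 h at 37 °C viability was read luminescently and curves fitted.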
SW480 rerep: induces DNA re-replication in SW480 colon adenocarcinoma cells; SW480 DNA re-replication, Hoechst DNA content imaging, 48 h; Potency, µM (doses to about 46.1 µM), for the others: at the highest dose re-replication activation, usual class: activators; 340,000 tested, 1.8% active; AID 624297; note: % of control where 0% means no effect; nearly all actives have a fitted effect of over 55% in size
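DNA re-replication was detected as more nuclei of elevated Hoechst intensity after 48 hr exposure to compound (23 nL pinned per well of 250 cells).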
RORgamma inh: blocks mouse ROR gamma transcriptional activity; P51450; Drosophila S2 Gal4-RORgamma UAS-luciferase reporter, 20 h; Potency, µM (top dose mostly 53.6 µM), inactives show top-dose activity change, negative = inhibition, usual class: inhibitors; 310,000 tested, 5.4% active; note: % is set by controls: 0 for no effect and ±100 for the full control effect; nearly all actives have a fitted effect of over 60% in size
Target sequence (P51450 whole entry, looked up, the tested form may be a part): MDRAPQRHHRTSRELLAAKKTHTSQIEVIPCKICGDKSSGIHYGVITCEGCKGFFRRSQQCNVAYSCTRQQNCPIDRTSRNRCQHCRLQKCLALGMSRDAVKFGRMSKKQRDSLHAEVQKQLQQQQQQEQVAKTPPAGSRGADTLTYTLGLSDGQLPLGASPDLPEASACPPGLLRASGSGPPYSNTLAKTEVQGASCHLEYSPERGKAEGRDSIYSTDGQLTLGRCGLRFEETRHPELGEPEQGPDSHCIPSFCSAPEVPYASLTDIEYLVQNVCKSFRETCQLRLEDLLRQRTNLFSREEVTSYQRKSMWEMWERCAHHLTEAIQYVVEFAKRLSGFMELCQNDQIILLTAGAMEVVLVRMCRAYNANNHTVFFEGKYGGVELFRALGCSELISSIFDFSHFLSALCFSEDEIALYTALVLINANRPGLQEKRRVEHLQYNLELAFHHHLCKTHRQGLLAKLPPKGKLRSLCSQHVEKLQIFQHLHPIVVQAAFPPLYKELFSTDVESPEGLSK
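Read-out: Photinus luciferase luminescence; inhibitors lower reporter signal. Insect Schneider cells with Gal4-ROR gamma fusion under metallothionein promoter, UAS reporter; 700 uM final copper sulfate induction, 20 hr, ambient temperature.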
Gal4-VP16 FLuc: inhibits Gal4-VP16 luciferase reporter, ROR gamma counter-screen; 310,000 tested, 3.5% active; Potency, µM (series often up to 53.6 µM), without a hit: top-dose activity, negative = inhibition, actives largely listed as inhibitors; AID 2546; Drosophila S2 Gal4-VP16 UAS-luciferase, luminescence, 20 h;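 note: Gal4-VP16 expression switched on by copper sulfate through the metallothionein promoter; % is set by controls: 0 for no effect and ±100 for the full control effect; nearly all actives have a fitted effect of over 50% in size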
* hit, by the source's call; i = inactive; ? = inconclusive; · = not tested or not shown; ! = repeats disagree; [ ] = dose if it differs, or a comment. Most compounds without a hit are left out; they make up all but 10% or so of the library. Calls come from the whole dose curve; as a rule, active = well fitted curve in the direction sought with a large enough effect; inconclusive = small, poorly fitted or top-dose-only effect, or another doubt; inactive = no such curve, though single readings can be large; an effect the other way counts as inactive or inconclusive. Potency is the fitted concentration of half-maximal effect.

SMILES | MCF10A rerep | KB-V1 cytotox | KB-3-1 cytotox | SW480 rerep | RORgamma inh | Gal4-VP16 FLuc
O=C1c2ccccc2NC(c2ccc(-c3ccc(Br)cc3)o2)N1O (stereo not given) | ? | ? | ? | ? | 7.08µM* | ?
CN(c1ccccc1)c1nc(N2CCCC2)nc(-n2ccnc2)n1 | ? | i | i | -8.6% | 4.47µM* | 11.2µM*
O=C(c1cnc2ccc3ccccc3c2c1)c1cc(F)ccc1O | ? | 3.66µM* | ? | 3.66µM* | -43.2% | -13.3%
O=C(c1ccccc1Br)N(Cc1ccccc1F)C1CCS(=O)(=O)C1 (stereo not given) | · | i | i | · | · | ·
Cc1cc(C)cc(NC(=S)N(CCN2CCCCC2)Cc2ccco2)c1 | -11.2% | ? | i | -4.3% | 10µM* | 0.3%[10 µM]
CCc1cccc(NC(=O)Nc2csc3c2CCCC3)c1 | · | i | i | · | · | ·
COC(=O)c1sccc1NS(=O)(=O)c1ccc(OC)cc1 | 12.8% | 18.4µM* | i | ? | 10.0% | 5.2%
CC(C)c1ccc(/C=N/n2c(-c3ccccc3)n[nH]c2=S)cc1 | 20.2% | i | i | -10.1% | 3.98µM* | 3.16µM*
Cc1cccc2cc(C#N)c(NCCNS(=O)(=O)c3ccccc3)nc12 | 20.6µM* | ? | i | ? | -9.4% | 4.5%
CSc1ccc(/C=N/NC(=O)CNc2cccc3ccccc23)cc1 | ? | i | i | 0.7% | 35.5µM* | ?
CCCCNc1nc(C)nc2c1nc(-c1ccccc1)n2CCN1CCCC1 | · | · | · | · | -40.5% | -2.7%
COc1cc(C2CC(=O)Nc3ccccc3S2)cc(OC)c1OC (stereo not given) | ? | 10.3µM* | i | 5.2% | 1.0% | -1.7%
Cc1ccc(-n2nc(C(=O)N3CCC(C)CC3)c(=O)n(C)c2=O)cc1 | · | ? | i | · | · | ·
CN(C)CCCN1c2ccccc2Sc2ccc(Cl)cc21 | ? | 13µM*! | ? | ? | 3.7% | -15.7%
CCNC(=S)N/N=C/c1c(Cl)cccc1Cl | 5.9% | i | i | -3.9% | 2.51µM* | 2.82µM*
O=C(NCC1CCCCC1)c1csc([C@@H]2C[C@H](O)[C@@H](CO)O2)n1 | · | i | ? | · | · | ·
Cc1nn(-c2ccccc2)c(Cl)c1C(=O)Nc1nnc(C2CCCC2)s1 | ? | i | i | -4.5% | 7.94µM* | ?
COC(=O)Cc1ccc(NC(=S)NCc2ccc(OC)cc2)cc1 | -3.2% | i | i | 1.7% | ? | 0.6%
CC(C)c1cn(CC[C@@H]2CC[C@@H](NC(=O)C3CCCCC3)[C@@H](CO)O2)nn1 | · | i | i | · | · | ·
COc1nc(C)ccc1-c1noc(-c2ccccn2)n1 | -4.3% | 11.6µM* | i | -9.4% | 7.8% | 6.0%
COc1ccc(Nc2nc3ccccc3n2C)cc1 | 0.8% | i | i | -5.3% | -22.2% | 6.9%
CC(OC(=O)c1ccc(S(C)(=O)=O)c([N+](=O)[O-])c1)C(=O)NC1C2CC3CC(C2)CC1C3 (stereo not given) | · | ? | i | · | · | ·
Cc1ccc(S(=O)(=O)NC(=O)Cn2nnc(-c3ccccc3)c2COc2ccc3ccccc3c2)cc1 | · | i | i | · | · | ·
CCCCCOC(=O)c1ccc(OC(=O)c2sc3ncn(Cc4cccc(F)c4)c(=O)c3c2C)cc1 | · | i | i | · | · | ·
Clc1ccc(CCNc2nc3ccccc3s2)cc1 | ? | i | i | 14.8% | 11.2µM* | 1.7%
SMILES | MCF10A rerep | KB-V1 cytotox | KB-3-1 cytotox | SW480 rerep | RORgamma inh | Gal4-VP16 FLuc
CCC(C)(C)C1CCc2c(sc(NC(=O)c3ccccc3C(=O)O)c2C#N)C1 (stereo not given) | 18.4µM* | ? | i | 14.6% | -33.4% | -5.4%
COc1ccc(C(=O)OCC(=O)NC(=O)NC2CCCC2)c(O)c1 | -0.5% | i | i | -3.0% | 24.2% | 24.2%
COc1ccc(C(O)c2ncc(-c3ccccc3C)[nH]2)cc1 (stereo not given) | · | i | i | · | · | ·
COCc1cc(C)nc2sc(C(=O)Nc3ccccc3F)c(N)c12 | 6.51µM* | i | ? | 11.6µM* | 42.9%[1.91 µM] | 17.8%
C=CCN(CC=C)Cc1c(C)[nH]c2c(C)c(C)ccc2c1=O | 3.6% | i | i | 0.2% | ? | 12.6µM*
CNC(=O)c1c(NC(=O)c2ccc(S(=O)(=O)N3CCCc4ccccc43)cc2)sc2c1CCN(C)C2 | 20.6µM* | i | i | ? | -12.2% | -4.9%
C/C(=N/O)c1ccccn1 | -4.0% | i | i | 20.2% | -28.2% | 0.5%
O=C(NCCc1ccc(Cl)cc1)c1cc(-c2ccccn2)nc2ccccc12 | ? | ? | ? | ? | 11.2µM* | ?
Oc1c(C(Nc2cccc(C(F)(F)F)c2)c2ccncc2)ccc2cccnc12 (stereo not given) | ? | ? | i | 11.6µM* | 3.98µM* | 5.62µM*
Cc1ccc(-n2nc(C(=O)N(C)Cc3ccccc3)c3c4ccccc4n(C)c3c2=O)cc1 | · | i | i | · | · | ·
COc1ccc(S(=O)(=O)NCc2ccncc2)cc1OC | -19.0% | i | i | -4.1% | -32.7% | ?
CC(C)n1nc(C(=O)Nc2nc3ccccc3[nH]2)c2ccccc2c1=O | ? | ? | i | -0.9% | 1.78µM* | ?
CCn1c(C(=O)N2CCCC(C(=O)N3CCN(c4ccccc4)CC3)C2)cc2sccc21 (stereo not given) | · | i | i | · | · | ·
Cc1ccc(-c2cn3c(=O)cc(C)[nH]c3n2)cc1 | -0.1% | i | i | -9.4% | 7.94µM* | 7.94µM*
Cc1ccc(Cl)cc1NC(=O)Cn1c(=O)cc(C)c2c(C)nn(C)c21 | · | i | i | · | · | ·
CCCn1c(-c2ccncc2)n[nH]c1=S | -0.1% | i | i | -1.5% | ? | 5.7%
Cc1cc(N2CCCCC2)nc2ccc(NC(=O)c3ccc(Br)o3)cc12 | 8.2µM* | ? | ? | ? | 1.9% | 8.2%
Cc1ccc(C2=NN(Cc3nnc(-c4ccccc4)o3)C(=O)SC2)cc1 | ? | 13µM* | i | -0.5% | -0.6% | 2.1%
Cc1noc(C)c1COc1ccc(C(=O)O)cc1 | 13.2% | i | i | -12.5% | -19.5% | -0.8%
Cc1ccc(C(=O)Nc2nnc(S(=O)(=O)N(C)Cc3ccc(Cl)cc3)s2)cc1 | · | i | i | · | · | ·
CSc1cccc(NC(=O)CN(Cc2ccc(Cl)cc2)S(C)(=O)=O)c1 | 1.6% | 11.6µM* | i | -0.9% | 27.8% | 3.5%
